ChEMBL document CHEMBL1961873, “Compounds: GSK PKIS; Assays: Nanosyn kinase panel” (2012)

Legend:
[1] = target: Tyrosine-protein kinase receptor UFO (Homo sapiens) (UniProt P30530); settings: at 1 µM
[2] = target: Tyrosine-protein kinase Blk (Homo sapiens) (UniProt P51451); settings: at 0.1 µM
[3] = target: Tyrosine-protein kinase Blk (Homo sapiens) (UniProt P51451); settings: at 1 µM
[4] = target: T1, Cytoplasmic tyrosine-protein kinase BMX (Homo sapiens) (UniProt P51813); settings: at 0.1 µM
T1 sequence (whole entry): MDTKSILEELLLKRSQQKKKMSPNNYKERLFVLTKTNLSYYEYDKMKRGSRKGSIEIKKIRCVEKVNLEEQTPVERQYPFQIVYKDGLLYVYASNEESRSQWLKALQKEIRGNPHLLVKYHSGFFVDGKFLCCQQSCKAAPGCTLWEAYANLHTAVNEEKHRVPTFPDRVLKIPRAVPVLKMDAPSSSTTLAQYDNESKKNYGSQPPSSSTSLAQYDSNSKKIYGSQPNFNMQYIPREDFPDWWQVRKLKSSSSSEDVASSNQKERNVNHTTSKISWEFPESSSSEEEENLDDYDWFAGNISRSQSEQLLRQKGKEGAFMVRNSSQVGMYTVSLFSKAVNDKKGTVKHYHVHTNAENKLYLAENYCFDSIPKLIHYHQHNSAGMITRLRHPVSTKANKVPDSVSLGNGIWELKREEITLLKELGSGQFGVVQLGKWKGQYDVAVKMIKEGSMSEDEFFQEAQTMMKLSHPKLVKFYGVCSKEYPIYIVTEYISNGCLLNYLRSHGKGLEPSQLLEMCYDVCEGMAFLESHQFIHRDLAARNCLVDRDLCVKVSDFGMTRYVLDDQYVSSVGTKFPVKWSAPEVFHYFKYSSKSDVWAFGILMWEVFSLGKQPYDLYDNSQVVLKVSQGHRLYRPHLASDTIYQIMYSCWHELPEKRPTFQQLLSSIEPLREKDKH

[5] = target: T1, Cytoplasmic tyrosine-protein kinase BMX (Homo sapiens); settings: at 1 µM
[6] = target: Protein-tyrosine kinase 6 (Homo sapiens) (UniProt Q13882); settings: at 0.1 µM
Chain of Protein-tyrosine kinase 6 (Homo sapiens) (Q13882 whole entry, looked up): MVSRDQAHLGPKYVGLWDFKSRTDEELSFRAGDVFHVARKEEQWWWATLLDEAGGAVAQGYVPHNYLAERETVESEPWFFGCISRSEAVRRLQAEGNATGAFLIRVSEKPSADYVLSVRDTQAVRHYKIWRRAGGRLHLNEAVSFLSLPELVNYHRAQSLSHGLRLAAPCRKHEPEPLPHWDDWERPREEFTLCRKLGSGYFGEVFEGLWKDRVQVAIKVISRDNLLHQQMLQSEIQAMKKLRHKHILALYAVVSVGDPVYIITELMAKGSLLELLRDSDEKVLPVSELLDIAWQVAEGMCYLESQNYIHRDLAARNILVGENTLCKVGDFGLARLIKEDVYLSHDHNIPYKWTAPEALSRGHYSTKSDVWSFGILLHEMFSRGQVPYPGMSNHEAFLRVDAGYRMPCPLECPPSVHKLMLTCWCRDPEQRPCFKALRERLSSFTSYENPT

[7] = target: Protein-tyrosine kinase 6 (Homo sapiens) (UniProt Q13882); settings: at 1 µM
[8] = target: Tyrosine-protein kinase BTK (Homo sapiens) (UniProt Q06187); settings: at 0.1 µM
Chain of Tyrosine-protein kinase BTK (Homo sapiens) (Q06187 whole entry): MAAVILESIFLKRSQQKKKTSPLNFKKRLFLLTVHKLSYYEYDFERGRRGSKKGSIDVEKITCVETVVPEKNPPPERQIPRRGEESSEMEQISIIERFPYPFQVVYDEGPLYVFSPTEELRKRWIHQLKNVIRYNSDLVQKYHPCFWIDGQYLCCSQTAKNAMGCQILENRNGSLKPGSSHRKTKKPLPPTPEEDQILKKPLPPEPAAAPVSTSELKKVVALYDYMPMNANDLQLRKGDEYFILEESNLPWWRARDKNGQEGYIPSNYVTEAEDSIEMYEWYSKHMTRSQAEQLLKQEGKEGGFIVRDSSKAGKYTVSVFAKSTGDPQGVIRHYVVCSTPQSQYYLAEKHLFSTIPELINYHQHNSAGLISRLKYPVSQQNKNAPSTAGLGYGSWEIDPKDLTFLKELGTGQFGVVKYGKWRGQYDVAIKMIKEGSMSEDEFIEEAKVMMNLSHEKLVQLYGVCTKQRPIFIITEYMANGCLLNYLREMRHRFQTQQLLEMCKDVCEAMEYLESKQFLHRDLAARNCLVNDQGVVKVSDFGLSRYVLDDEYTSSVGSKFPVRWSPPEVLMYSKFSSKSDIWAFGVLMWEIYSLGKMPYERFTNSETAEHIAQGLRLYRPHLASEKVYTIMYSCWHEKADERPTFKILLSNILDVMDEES

[9] = target: Tyrosine-protein kinase BTK (Homo sapiens) (UniProt Q06187); settings: at 1 µM
[10] = target: Tyrosine-protein kinase CSK (Homo sapiens) (UniProt P41240); settings: at 0.1 µM
[11] = target: Tyrosine-protein kinase CSK (Homo sapiens) (UniProt P41240); settings: at 1 µM
[12] = target: T2, Discoidin domain-containing receptor 2 (Homo sapiens) (UniProt Q16832); settings: at 0.1 µM
T2 sequence (whole entry): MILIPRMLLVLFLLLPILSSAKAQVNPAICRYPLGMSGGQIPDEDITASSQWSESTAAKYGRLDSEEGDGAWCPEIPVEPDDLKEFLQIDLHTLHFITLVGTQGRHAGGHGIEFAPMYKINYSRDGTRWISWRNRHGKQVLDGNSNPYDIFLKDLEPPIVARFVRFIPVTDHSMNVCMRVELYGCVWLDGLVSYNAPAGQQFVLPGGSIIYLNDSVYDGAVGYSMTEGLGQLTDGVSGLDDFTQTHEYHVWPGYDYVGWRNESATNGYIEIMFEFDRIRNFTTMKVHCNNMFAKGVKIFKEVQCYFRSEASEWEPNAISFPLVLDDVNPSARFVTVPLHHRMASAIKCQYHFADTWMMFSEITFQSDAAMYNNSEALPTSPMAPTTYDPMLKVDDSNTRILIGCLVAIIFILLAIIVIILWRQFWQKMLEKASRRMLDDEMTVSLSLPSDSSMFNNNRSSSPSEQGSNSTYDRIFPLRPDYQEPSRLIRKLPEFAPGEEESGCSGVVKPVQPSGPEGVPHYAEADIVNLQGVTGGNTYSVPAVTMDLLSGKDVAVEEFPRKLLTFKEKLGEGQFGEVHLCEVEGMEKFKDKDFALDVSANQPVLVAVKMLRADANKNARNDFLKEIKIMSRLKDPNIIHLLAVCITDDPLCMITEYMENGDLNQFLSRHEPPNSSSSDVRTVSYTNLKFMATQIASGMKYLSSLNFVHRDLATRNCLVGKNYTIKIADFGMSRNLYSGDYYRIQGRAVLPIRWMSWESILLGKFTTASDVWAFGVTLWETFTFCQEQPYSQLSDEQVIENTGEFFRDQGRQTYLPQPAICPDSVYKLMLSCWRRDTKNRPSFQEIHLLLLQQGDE

[13] = target: T2, Discoidin domain-containing receptor 2 (Homo sapiens); settings: at 1 µM
[14] = target: Epidermal growth factor receptor (Homo sapiens) (UniProt P00533); settings: at 0.1 µM
Chain of Epidermal growth factor receptor (Homo sapiens) (P00533 whole entry): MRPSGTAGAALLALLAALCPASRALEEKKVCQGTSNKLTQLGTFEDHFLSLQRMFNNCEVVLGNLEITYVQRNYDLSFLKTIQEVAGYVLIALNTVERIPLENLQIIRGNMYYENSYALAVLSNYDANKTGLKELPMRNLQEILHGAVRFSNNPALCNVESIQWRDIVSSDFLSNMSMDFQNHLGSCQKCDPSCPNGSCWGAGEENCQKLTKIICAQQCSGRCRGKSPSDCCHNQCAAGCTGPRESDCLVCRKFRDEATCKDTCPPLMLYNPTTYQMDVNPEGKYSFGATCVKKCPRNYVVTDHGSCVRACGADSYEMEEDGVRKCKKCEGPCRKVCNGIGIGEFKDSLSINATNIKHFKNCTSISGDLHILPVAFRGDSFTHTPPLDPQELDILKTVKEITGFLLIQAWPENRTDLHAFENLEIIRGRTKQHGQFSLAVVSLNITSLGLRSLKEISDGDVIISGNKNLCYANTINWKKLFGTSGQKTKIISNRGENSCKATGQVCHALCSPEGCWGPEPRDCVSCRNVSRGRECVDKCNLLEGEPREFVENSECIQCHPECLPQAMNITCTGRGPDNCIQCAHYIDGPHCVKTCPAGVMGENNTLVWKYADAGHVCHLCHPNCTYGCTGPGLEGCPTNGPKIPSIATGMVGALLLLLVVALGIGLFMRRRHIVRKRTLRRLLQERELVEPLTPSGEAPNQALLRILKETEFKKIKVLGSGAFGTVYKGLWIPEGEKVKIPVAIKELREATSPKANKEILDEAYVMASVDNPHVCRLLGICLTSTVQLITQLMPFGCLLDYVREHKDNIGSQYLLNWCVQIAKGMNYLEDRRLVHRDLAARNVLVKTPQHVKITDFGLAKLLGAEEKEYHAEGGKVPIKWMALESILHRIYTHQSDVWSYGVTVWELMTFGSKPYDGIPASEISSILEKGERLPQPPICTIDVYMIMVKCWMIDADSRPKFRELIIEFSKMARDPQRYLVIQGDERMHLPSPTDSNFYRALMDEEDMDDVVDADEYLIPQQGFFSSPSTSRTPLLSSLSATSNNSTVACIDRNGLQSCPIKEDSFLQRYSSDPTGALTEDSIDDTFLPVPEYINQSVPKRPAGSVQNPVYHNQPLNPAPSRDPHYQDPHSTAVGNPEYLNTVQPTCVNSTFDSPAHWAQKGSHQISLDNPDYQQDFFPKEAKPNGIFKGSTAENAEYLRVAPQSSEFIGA

[15] = target: Epidermal growth factor receptor (Homo sapiens) (UniProt P00533); settings: at 1 µM
[16] = system: Epidermal growth factor receptor (Homo sapiens), P00533 [L858R]; settings: at 0.1 µM
Chain of Epidermal growth factor receptor (Homo sapiens), P00533 [L858R] (P00533 whole entry L858R): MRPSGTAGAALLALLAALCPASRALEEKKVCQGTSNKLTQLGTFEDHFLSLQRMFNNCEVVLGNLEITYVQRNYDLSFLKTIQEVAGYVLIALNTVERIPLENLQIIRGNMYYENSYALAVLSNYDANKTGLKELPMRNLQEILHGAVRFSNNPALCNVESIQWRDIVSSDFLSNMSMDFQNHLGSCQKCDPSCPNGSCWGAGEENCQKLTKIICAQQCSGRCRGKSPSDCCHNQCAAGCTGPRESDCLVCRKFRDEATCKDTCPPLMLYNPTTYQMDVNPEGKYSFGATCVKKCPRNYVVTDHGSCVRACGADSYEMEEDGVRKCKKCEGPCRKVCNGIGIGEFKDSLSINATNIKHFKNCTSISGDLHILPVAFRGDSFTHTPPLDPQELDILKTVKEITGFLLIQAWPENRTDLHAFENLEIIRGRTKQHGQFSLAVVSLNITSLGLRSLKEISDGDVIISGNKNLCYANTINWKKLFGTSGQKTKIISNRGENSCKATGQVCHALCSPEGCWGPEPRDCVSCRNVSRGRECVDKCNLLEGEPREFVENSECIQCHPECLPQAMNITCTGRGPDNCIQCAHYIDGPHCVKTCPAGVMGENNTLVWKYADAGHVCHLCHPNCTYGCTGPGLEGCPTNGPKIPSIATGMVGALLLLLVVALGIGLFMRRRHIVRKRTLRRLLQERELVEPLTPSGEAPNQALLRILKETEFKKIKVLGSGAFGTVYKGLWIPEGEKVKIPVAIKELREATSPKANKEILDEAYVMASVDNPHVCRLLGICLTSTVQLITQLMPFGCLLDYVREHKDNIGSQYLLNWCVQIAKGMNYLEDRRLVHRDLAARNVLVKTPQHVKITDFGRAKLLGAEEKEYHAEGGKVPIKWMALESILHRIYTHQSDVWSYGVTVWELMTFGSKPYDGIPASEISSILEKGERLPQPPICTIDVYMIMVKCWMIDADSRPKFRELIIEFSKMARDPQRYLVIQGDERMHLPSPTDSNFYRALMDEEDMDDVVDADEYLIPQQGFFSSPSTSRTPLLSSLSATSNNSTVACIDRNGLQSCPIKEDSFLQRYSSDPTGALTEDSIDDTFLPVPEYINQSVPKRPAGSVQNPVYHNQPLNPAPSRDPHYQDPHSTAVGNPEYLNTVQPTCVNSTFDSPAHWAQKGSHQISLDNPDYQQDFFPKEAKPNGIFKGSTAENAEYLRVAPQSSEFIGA

[17] = system: Epidermal growth factor receptor (Homo sapiens), P00533 [L858R]; settings: at 1 µM
[18] = system: Epidermal growth factor receptor (Homo sapiens), P00533 [L861Q]; settings: at 0.1 µM
[19] = system: Epidermal growth factor receptor (Homo sapiens), P00533 [L861Q]; settings: at 1 µM
[20] = system: Epidermal growth factor receptor (Homo sapiens), P00533 [T790M]; settings: at 0.1 µM

Chain of Tyrosine-protein kinase receptor UFO (Homo sapiens) (P30530 whole entry): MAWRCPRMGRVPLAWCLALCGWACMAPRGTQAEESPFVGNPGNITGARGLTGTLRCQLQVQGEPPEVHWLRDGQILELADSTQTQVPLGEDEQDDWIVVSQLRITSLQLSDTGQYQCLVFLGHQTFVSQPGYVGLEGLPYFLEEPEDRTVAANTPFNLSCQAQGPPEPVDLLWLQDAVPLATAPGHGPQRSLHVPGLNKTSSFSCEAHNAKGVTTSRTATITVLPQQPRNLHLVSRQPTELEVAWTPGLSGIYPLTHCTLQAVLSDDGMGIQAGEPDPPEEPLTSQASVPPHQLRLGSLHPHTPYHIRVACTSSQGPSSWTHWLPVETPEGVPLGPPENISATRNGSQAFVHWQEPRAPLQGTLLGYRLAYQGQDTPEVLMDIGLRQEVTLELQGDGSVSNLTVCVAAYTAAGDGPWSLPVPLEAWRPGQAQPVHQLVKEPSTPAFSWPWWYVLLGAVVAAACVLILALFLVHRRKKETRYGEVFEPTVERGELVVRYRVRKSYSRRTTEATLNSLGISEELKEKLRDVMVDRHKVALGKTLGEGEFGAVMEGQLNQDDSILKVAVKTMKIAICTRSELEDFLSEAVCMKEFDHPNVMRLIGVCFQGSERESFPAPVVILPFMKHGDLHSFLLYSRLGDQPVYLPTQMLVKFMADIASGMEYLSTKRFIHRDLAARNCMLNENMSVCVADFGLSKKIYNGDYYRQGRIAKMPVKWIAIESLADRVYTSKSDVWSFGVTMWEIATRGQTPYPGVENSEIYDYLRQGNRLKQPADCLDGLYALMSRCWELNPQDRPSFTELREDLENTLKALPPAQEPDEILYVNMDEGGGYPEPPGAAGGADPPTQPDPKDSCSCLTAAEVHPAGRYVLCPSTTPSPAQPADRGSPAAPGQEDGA
Chain of Tyrosine-protein kinase Blk (Homo sapiens) (P51451 2-505 limits assumed): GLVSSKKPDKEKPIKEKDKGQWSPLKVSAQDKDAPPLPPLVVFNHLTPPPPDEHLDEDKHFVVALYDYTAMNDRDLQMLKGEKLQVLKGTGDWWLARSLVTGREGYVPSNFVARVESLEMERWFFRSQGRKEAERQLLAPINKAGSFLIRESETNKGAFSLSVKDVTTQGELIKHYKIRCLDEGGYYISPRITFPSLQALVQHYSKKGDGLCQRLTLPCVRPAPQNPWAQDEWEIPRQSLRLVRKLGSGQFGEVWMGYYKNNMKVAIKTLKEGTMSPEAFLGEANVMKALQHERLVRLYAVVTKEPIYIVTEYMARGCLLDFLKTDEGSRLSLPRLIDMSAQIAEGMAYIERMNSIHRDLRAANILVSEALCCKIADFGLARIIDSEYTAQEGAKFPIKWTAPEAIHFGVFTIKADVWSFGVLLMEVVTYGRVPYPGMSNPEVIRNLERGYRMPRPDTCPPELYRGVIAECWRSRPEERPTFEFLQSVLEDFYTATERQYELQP

SMILES | inhibition [1] [%] | inhibition [2] [%] | inhibition [3] [%] | inhibition [4] [%] | inhibition [5] [%] | inhibition [6] [%] | inhibition [7] [%] | inhibition [8] [%] | inhibition [9] [%] | inhibition [10] [%] | inhibition [11] [%] | inhibition [12] [%] | inhibition [13] [%] | inhibition [14] [%] | inhibition [15] [%] | inhibition [16] [%] | inhibition [17] [%] | inhibition [18] [%] | inhibition [19] [%] | inhibition [20] [%]
O=C1NC(=O)C(c2ccc(Cl)cc2)=C1Nc1ccc(Cl)c(C(=O)O)c1 | 7.43 | -0.2 | -2.5 | -4.08 | -3.08 | 0.06 | -1.29 | -0.05 | 0.05 | -3.37 | -4.62 | 0.03 | 2.46 | 1.07 | 6.73 | -2.2 | 6.41 | 0.32 | 1.03 | -0.88
Nc1nc(-c2ccc3c(c2)C(=Cc2cc(Br)c(O)c(Br)c2)C(=O)N3)cs1 | 2.96 | -4.1 | 5.56 | -0.96 | -0.09 | -1.42 | 0.1 | -1.45 | -0.23 | -4.69 | -6.6 | 0.46 | 2.46 | 0.84 | 5.53 | -3.68 | 8.58 | 0.03 | 1.67 | -1.77
Nc1ncnc2occ(-c3ccc(NC(=O)Nc4cc(C(F)(F)F)cc(C(F)(F)F)c4)cc3)c12 | 22.1 | 2.66 | 36.5 | 4.42 | 49.9 | 1.52 | 2.35 | 2.44 | 9.01 | 3.53 | 20.6 | 67.7 | 84.4 | 0.56 | 0.39 | 1.34 | -2.77 | 2.29 | -2.09 | 1.48
COc1cc2ncn(-c3cc(OCc4ccccc4C(F)(F)F)c(C(N)=O)s3)c2cc1OC | -1.95 | 1.67 | 17.8 | 4.67 | 8.1 | 3.25 | 5.16 | -3.7 | -1.82 | 3.11 | 9.28 | 7.36 | 7.43 |  | 3.5 | 2.54 | 13.5 | 3.75 | 4.35 | 2
COc1ccc(-c2ccncc2)cc1C(N)=O | -7.29 | 3.55 | 3.47 | 3.29 | 5.58 | 3.09 | 3.57 | -1.01 | -0.13 | 2.75 | 2.12 | 2.19 | 2.53 | 4.47 | 4.86 | 5.16 | 4.73 | 4.48 | 6.9 | 0.43
O=C1Nc2ccc(C(=O)c3ccco3)cc2C1=Cc1cc(Cl)c(O)c(Cl)c1 | -5.53 | 3.04 | 19.1 | -1.7 | 5.27 | 4.83 | 6.88 | 1.4 | 1.76 | 6.31 | 7.85 | 2.1 | 6.8 | 1.89 | 5.16 | 4.06 | 13.7 | 3.88 | 19.6 | 1.42
CCn1c(-c2nonc2N)nc2cncc(C(=O)N3CCNCC3)c21 | -9.66 | 2.72 | 4.31 | 6.75 | 8.89 | 4.01 | 5.31 | -1.34 | 1.16 | 4.39 | 4.45 | 1.63 | 1.68 | 1.08 | 2.62 | 3.95 | 3.98 | 3.22 | 5.49 | 2.68
Cc1nn(C)c2cc(N(C)c3ccnc(Nc4cccc(S(N)(=O)=O)c4)n3)ccc12 | -1.13 | 5.53 | 46.8 | 8.2 | 35.1 | 10.8 | 52 | -0.96 | 6.74 | 5.24 | 22.4 | -2.88 |  | 5.33 | 13.9 | 1.02 | 16 | 2.56 | 9.38 | 1.34
Cc1nnc(-c2ccc(C)c(-c3ccc(C(=O)Nc4cccc(C#N)c4)cc3)c2)o1 |  | 2.41 | 3.76 | 4.54 | 2.78 | 2.27 | 2.95 | -0.22 | 1.88 | 0.99 | 6.38 | 1.45 | 1.83 | 6.74 | 8.18 | 0.95 | 3.01 | 1.88 | 2.37 | 1.41
CS(=O)(=O)CCN(CC#N)Cc1ccc(-c2ccc3ncnc(Nc4ccc(OCc5cccc(F)c5)c(Cl)c4)c3c2)o1 | -5.07 | -2.59 | -2.7 | 1.65 | 3.9 | 2.35 | 4.81 | -4.96 | -5.01 | 3.24 | 4.77 | 0.7 | 0.75 | 69.4 | 77.2 | 36.5 | 83.6 | 41.5 | 76.2 | 1.04
NS(=O)(=O)c1cccc(-c2ccc3c(NC(=O)C4CC4)n[nH]c3c2)c1 | 2.37 | -0.75 | 0.74 | -2.14 | 0.66 | -2.66 | 0.49 | -0.13 | -1.52 | -7.29 | -3.46 | -0.11 | -9.65 | 0.04 | 0.71 | -0.88 | -2.32 | 1.67 | -0.49 | -1.44
Fc1cccc(COc2ccc(Nc3ncnc4cc(-c5ccc[nH]5)sc34)cc2Cl)c1 | -0.12 | -2.62 | 0.69 | 2.13 | 1.82 | 1.55 | 6.36 | -5.43 | -4.27 | 2.68 | 1.12 | 0.15 | -1 | 66.2 | 77.3 | 32.5 | 82.9 | 37.8 | 71.8 | 0.21
CCCN1CCC(Oc2cc(Nc3nc(Nc4cccc(F)c4C(N)=O)c4cc[nH]c4n3)c(OC)cc2Cl)CC1 | 6.29 | 0.32 | 4.43 | -3.07 | 0.44 | 2.81 | 14.8 | 0.06 | 0.8 | -0.02 | 0.71 | 5.18 | 9.57 | 1.11 | 2.64 | 1.86 | 1.31 | 1.13 | 0.75 | -0.41
CCN1CCC(CC(=O)Nc2n[nH]c3nc(-c4cccs4)c(Br)cc23)CC1 | 2.24 | -1.4 | 0.14 | -3.73 | -1.1 | -3.07 | 0.94 | -1.38 | 0.05 |  | -4.84 | -0.58 | 0.03 | 1.1 | 3.65 | 0.06 | 3.28 | -0.27 | 1.14 | -1.65
